Source: PubChem BioAssay (National Center for Advancing Translational Sciences (NCATS))
The list is not random: actives were taken first. Their share in the collection is about 10%.
hNpr1 antagonist = antagonists of human natriuretic peptide receptor Npr1. P16066. HEK293 hNpr1 GloSensor cGMP, ANP-stimulated luminescence. Potency, µM (top dose mostly 46.3 µM), for the others: at the highest dose activity change, negative = inhibition, hits mostly inhibitors. 1.6% of 76,000 active. AID 1347048; calls by dose curve; also: nearly all actives have a fitted effect of over 60% in size
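Compound pre-incubated 30 min at room temperature on GloSensor-loaded HEK293 cells stably carrying hNpr1 and the pGS-40F cGMP biosensor. Stimulation uses hNppA at 0.1 nM final; luminescence is taken at baseline and 20 min post-agonist.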
GPT2 inh = inhibitors of human GPT2 alanine aminotransferase; Potency, µM (highest dose often 57.7 µM), for the others: at the top dose activity change, negative = inhibition, hits mostly inhibitors; Q8TD30; 0.25% of 100,000 active; Recombinant GPT2, coupled pyruvate oxidase/HRP Amplex Red fluorescence; AID 1671188; also: nearly all actives have a fitted effect of over 60% in size
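Fluorescence of coupled pyruvate oxidase/HRP/Amplex Red system (50uM Amplex, 30 min, dark) reports pyruvate formed by GPT2. Enzyme reaction: 10ng/uL GPT2, 2mM L-alanine, 250uM a-KG, 30 min room temperature, pH 7.5; 50uM AOA control.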
FLuc inh = blocks purified firefly luciferase enzyme activity; 2.5% of 76,000 active; purified P. pyralis luciferase, luminescence, biochemical; P08659; Potency, µM (highest dose often 115 µM), actives largely listed as inhibitors; AID 1347043; also: nearly all actives have a fitted effect of over 65% in size
Target sequence (P08659 whole entry, looked up): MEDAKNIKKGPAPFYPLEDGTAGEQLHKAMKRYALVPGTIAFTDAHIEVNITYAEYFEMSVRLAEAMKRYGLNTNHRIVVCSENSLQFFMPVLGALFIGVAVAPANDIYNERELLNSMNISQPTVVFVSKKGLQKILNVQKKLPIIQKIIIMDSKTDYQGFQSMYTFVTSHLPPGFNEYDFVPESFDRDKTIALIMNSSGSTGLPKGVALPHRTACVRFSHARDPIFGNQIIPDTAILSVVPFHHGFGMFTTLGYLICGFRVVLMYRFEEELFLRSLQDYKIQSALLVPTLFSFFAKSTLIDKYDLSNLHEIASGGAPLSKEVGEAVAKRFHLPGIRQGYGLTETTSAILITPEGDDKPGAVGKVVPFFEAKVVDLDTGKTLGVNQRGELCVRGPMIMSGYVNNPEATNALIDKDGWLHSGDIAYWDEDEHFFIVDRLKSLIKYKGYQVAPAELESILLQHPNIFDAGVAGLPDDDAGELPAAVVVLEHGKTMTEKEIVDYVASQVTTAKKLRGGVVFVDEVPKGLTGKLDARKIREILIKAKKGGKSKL
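Purified P. pyralis luciferase (10nM final) in 50mM Tris acetate pH 7.5, 10mM Mg acetate, 0.01% Tween-20, 0.05% BSA with 10uM D-luciferin and 10uM ATP. Compounds titrated qHTS. Luminescence imaged on CCD.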
HEK293 tox = HEK 293 cell cytotoxicity; HEK 293 viability, ATP luminescence (CellTiter-Glo), 48-72 h; Potency, µM (doses to about 115 µM), for the others: top-dose activity change, negative = cytotoxicity, usual class: inhibitors; 6.6% of 94,000 active; AID 1345083; also: nearly all actives have a fitted effect of over 60% in size
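Cytotoxicity was scored by loss of ATP-coupled luminescence (CellTiter-Glo) in HEK 293 cells. Compound treatment ran 48 or 72 hr at 37 degree Celsius, 5% CO2, 95% humidity.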
NIH3T3 tox = kills NIH 3T3 cells. NIH 3T3 viability, CellTiter-Glo ATP luminescence, 48-72 h. Potency, µM (doses to about 96.7 µM), inactives show at the top dose activity change, negative = cytotoxicity, usual class: inhibitors. 4.3% of 94,000 active. AID 1345082; also: nearly all actives have a fitted effect of over 55% in size
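Mouse fibroblast NIH 3T3 cells, 400 per well, received compound via pintool and were incubated for 48 or 72 hr prior to CellTiter-Glo ATP luminescence measurement.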
* hit, by the source's call; [ ] = dose if it differs, or a comment. Unless noted, calls follow the shape of the dose curve; as a rule, active = well fitted curve in the direction sought with a large enough effect; inconclusive = small, poorly fitted or top-dose-only effect, or another doubt; inactive = no such curve, though single readings can be large; an effect the other way counts as inactive or inconclusive. % is scaled to controls: 0 for no effect and ±100 for the full control effect; potency is read from the fitted curve at half-maximal effect.

For CC(=O)N1CCN(c2ccc(OCc3nn(C)c(C)c3-c3cccc4c(CCCOc5cccc6ccccc56)c(C(=O)O)n(Cc5cccnc5)c34)cc2)CC1 the results were GPT2 inh inactive.
`COc1cccc(-c2nn(-c3ccccc3)c(OC(C)=O)c2-c2ccc(NC(=O)C3CCCC3)cc2)c1` gave hNpr1 antagonist -17.2%, GPT2 inh 7.08µM*, FLuc inh inactive, HEK293 tox inconclusive and NIH3T3 tox inconclusive.
For CC1(C)[C@H](Cc2cc(-c3ccc(F)cc3)on2)C[C@@H]1NCc1cccnc1 the results were hNpr1 antagonist 11.2µM*, GPT2 inh -4.0%[88.5 µM], FLuc inh inconclusive, HEK293 tox inconclusive and NIH3T3 tox inconclusive.
For CNC(=O)N1CCC(C2CCN(C(=O)c3cccn3C)C2)CC1 (stereo not given) the results were hNpr1 antagonist -0.9%, GPT2 inh inactive, FLuc inh inactive, HEK293 tox 4.5% and NIH3T3 tox -8.7%.
For Clc1ccccc1C1(c2ccnc(NC3CCC3)n2)CCNCC1 the results were hNpr1 antagonist -20.6%, GPT2 inh -33.6%, FLuc inh inactive, HEK293 tox 35.5µM* and NIH3T3 tox 28.2µM*.
`CCN1C(=O)CCN(Cc2cccc(OC)c2OC)CC12CCOCC2` gave hNpr1 antagonist 0.0%, GPT2 inh inactive, FLuc inh inactive, HEK293 tox inactive and NIH3T3 tox -9.1%.
COc1ccccc1C(=O)N1CCN(CCCn2nc3n(c2=O)CCCC3)CC1 was read as HEK293 tox -28.1% and NIH3T3 tox -20.7%.
For O=C(CN1CCCn2nc(CO)cc2C1)Nc1nnc(C2CCC2)s1 the results were hNpr1 antagonist 3.0%, GPT2 inh -12.7%, FLuc inh inactive, HEK293 tox -25.1% and NIH3T3 tox -2.5%.
Cc1noc(C)c1COc1ccc(C(=O)N[C@@H]2CN(C(=O)Nc3cccc(C(F)(F)F)c3)CCC[C@H]2O)cc1 was read as hNpr1 antagonist -5.3%, GPT2 inh -25.6%, FLuc inh inactive, HEK293 tox inconclusive and NIH3T3 tox inconclusive.
`COCc1ccc2c(c1)c(OC(C)(C)C(=O)N1CC(O)C1)nn2Cc1cccnc1` gave hNpr1 antagonist 1.7%[70.6 µM], GPT2 inh inactive, FLuc inh inactive, HEK293 tox 2.4%[172 µM] and NIH3T3 tox 79.4µM*.
Screening Cn1cc(CN2CCN3CCCC3C2)c(-c2ccc(C3CCCCC3)cc2)n1 (stereo not given) returned hNpr1 antagonist 5.8%, GPT2 inh inconclusive, FLuc inh inconclusive, HEK293 tox 25.1µM* and NIH3T3 tox inconclusive.
Screening COc1ccc(Nc2cnc3ccc(-c4ccc(F)cc4)nn23)cn1 returned hNpr1 antagonist 3.2%[70.6 µM], GPT2 inh inconclusive, FLuc inh inactive, HEK293 tox 50.1µM* and NIH3T3 tox 35.5µM*.
Screening O=C(Nc1ccccc1)N[C@H]1CO[C@H]2[C@@H]1OC[C@H]2OC(=O)Nc1ccc(Oc2ccccc2)cc1 returned hNpr1 antagonist 7.94µM*, GPT2 inh 0.4%, FLuc inh inconclusive, HEK293 tox inconclusive and NIH3T3 tox inconclusive.
Cc1nc(-c2cn(C3CCCN(C(=O)c4ccc(F)c(F)c4)C3)nn2)no1 (stereo not given) was read as hNpr1 antagonist -17.6%, GPT2 inh 1.8%, FLuc inh inactive, HEK293 tox 4.4% and NIH3T3 tox -15.0%.
Cc1cc(C2CCCN2C(=O)c2cc(F)ccc2F)on1 (stereo not given) was read as hNpr1 antagonist 3.7%, GPT2 inh inactive, FLuc inh inactive, HEK293 tox 3.0% and NIH3T3 tox -6.7%.
CCOc1ccc(C(=O)N2CCC[C@H]2c2nc(-c3ccccc3Cl)no2)cc1 was read as hNpr1 antagonist -12.9%, GPT2 inh -2.5%, FLuc inh inconclusive, HEK293 tox inconclusive and NIH3T3 tox 20µM*.
